Values joined by “and” are separate entries in the source; they are usually repeats but may differ in a detail not shown here. Equal entries are not always repeated. In all, about 420,000 compounds went through this assay and about 50,000 (12%) were called active. Roughly 26% stayed inconclusive and do not appear here. Many of the other results were omitted from the sample, so actives are more common in it than they were. A number with no mark means an inactive call. Calls follow the shape of the dose curve; as a rule, active = well fitted inhibition curve with a large enough effect; inconclusive = small, poorly fitted or top-dose-only effect; inactive = flat fitted curve, though single readings scatter.
test: qHTS for Inhibitors of human tyrosyl-DNA phosphodiesterase 1 (TDP1): qHTS in cells in presence of CPT; details: chicken DT40 Tdp1-/-;hTDP1 cells + 20 nM CPT, ATP luminescence, 48 h; series mostly up to 46.2 µM; activity change, negative = growth inhibition: at the top concentration; also: nearly all actives have a fitted effect of over 55% in size
How it was run: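 Cell growth measured by CellTiter-Glo luminescence after a minimum 48 h, 37 C compound exposure with 20 nM CPT in Tdp1-knockout DT40 cells stably expressing hTDP1, seeded 400/well; qHTS titration format.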
% is scaled to controls: 0 for no effect and ±100 for the full control effect; potency is read from the fitted curve at half-maximal effect.

Structure (SMILES)	activity change, negative = growth inhibition	Potency
CC1C(=O)Nc2ccc(S(=O)(=O)N3CCN(c4ccccc4F)CC3)cc2NC1=O (stereo not drawn)	–	9.2 µM (active)
Cc1csc(/N=C/N(C)C)c1C#N	8.34%	–
COc1ccc(C(=O)CN2C(=O)NC(C)(c3ccc(C)cc3)C2=O)cc1OC (stereo not drawn)	-22.9%	–
CCc1ccc(N2CC(C(=O)Nc3ccc(S(=O)(=O)Nc4nccs4)cc3)CC2=O)cc1 (stereo not drawn)	-16%	–
Cc1ccc(C)n1NC(=O)c1ccc([N+](=O)[O-])cc1	14.1%	–
CCOc1ccc(NC(=O)c2ccc(NC(=O)CN3C(=O)C(=O)N(CC(C)C)C3=O)cc2)cc1	-28.5%	–
Cc1ccnc(NS(=O)(=O)c2ccc(NC(=O)c3oc4ccccc4c3C)cc2)n1	-7.62%	–
COC(=O)C[C@@H]1C=C[C@@H](NC(=O)c2cccnc2)[C@@H](CO)O1	2.13%	–
CC(=O)NCCc1nc2cc(NC(=O)c3ccccc3)ccc2n1C	-18.5%	–
COc1ccc(NC(=O)c2nc(-n3nc(C)cc3C)ccc2Cl)cc1Cl	-23.4%	–
CN(C)Cc1c(C(=O)N/N=C/c2ccccc2OCc2ccc(F)cc2)nnn1-c1nonc1N	11.4%	–
CC1CCCN(S(=O)(=O)c2ccc3[nH]c(=O)cc(C(=O)NCCc4ccc(Cl)cc4)c3c2)C1 (stereo not drawn)	-1.68%	–
O=C(Nc1cccc(-n2cnnn2)c1)c1cccnc1	0.855%	–
COc1ccc(C(CC(=O)c2ccccc2)S(=O)(=O)c2ccccc2)cc1 (stereo not drawn)	–	23.1 µM (active)
O=C(Nc1c2c(nn1-c1cccc(Cl)c1)CS(=O)(=O)C2)c1cccs1	4.51%	–
CS(=O)(=O)NC(=O)CCC/C=C\C[C@H]1C(=O)C[C@@H](O)[C@@H]1/C=C/[C@H](O)COc1ccccc1	-5.58%	–
CCOc1ccc(-c2cc3c(=O)n(CC(=O)NCc4ccc(OC)cc4)ccn3n2)cc1	-8.52%	–
Cn1nnnc1SCC(=O)Nc1cccc(S(=O)(=O)N2CCCCC2)c1	0.445%	–
COc1ccccc1NC(=O)c1oc2ccccc2c1NC(=O)COc1ccccc1OC	-15.5%	–
Cc1c(Cl)cccc1NC(=O)NCCCN1CCCC1=O	-4.46%	–
O=C(NCc1cccnc1)c1nc(-c2cccs2)no1	14.9%	–

Structure (SMILES)	activity change, negative = growth inhibition	Potency
O=C1CN(C(=O)COc2c(Cl)cccc2Cl)c2ccccc2N1	-15.5%	–
CC1(C)Cc2c(cnn2-c2cccc(F)c2)C(NC(=O)c2cc[n+]([O-])cc2)C1 (stereo not drawn)	15%	–
CC(C)C(OC(=O)c1cccs1)C(=O)NC1CCCCC1 (stereo not drawn)	-15%	–
OCCNc1nc(Nc2ccc(Cl)c(Cl)c2)nc2ccccc12	–	18.4 µM (active)
CC(=O)N1CCc2c(sc(NC(=O)CCS(=O)(=O)c3ccccc3)c2C#N)C1	–	20.6 µM (active)
O=C(NC1CCCCC1)C1CC(=O)N(CCc2ccccc2)C1 (stereo not drawn)	-5.56%	–
O=C(CN1CCN(C(=O)c2ccco2)CC1)Nc1ccc(Cl)c(C(F)(F)F)c1	–	23.1 µM (active)
COc1ccc(C(=O)NCCCN2CCOCC2)cc1Br	-0.798%	–
CCCCn1c(N)c(N(CC(C)C)C(=O)c2cccc(S(=O)(=O)N3CC(C)OC(C)C3)c2)c(=O)[nH]c1=O (stereo not drawn)	19.3%	–
Cc1ccc2c(C)c(C(=O)N3CCC(N4CCC(C(=O)NC5CC5)CC4)CC3)oc2c1	-0.225%	–
Cc1ccccc1Cn1c(=O)[nH]c2ccccc21	-15.8%	–
COc1cc(/C=N/NC(=S)Nc2cccnc2)cc(OC)c1O	0.37%	–
Cc1nc(-c2ccccc2)sc1C(=O)/C=C/c1ccccc1	–	23.1 µM (active)
CC(=O)N1CCCc2cc(S(=O)(=O)N3CCCC(C(=O)NCc4ccc(Cl)cc4)C3)ccc21 (stereo not drawn)	–	18.4 µM (active)
Cc1c[n+]([O-])ccc1[N+](=O)[O-]	-29.1%	–
CCCNC(=O)c1ccc2c(c1)ncn2-c1ccc(C)cc1C	–	16.4 µM (active)
O=C1CC(c2ccccc2)C(=O)N1c1cccc(O)c1 (stereo not drawn)	-14.8%	–
CC1CCCN(S(=O)(=O)c2ccc(-c3ccc(=O)[nH]n3)o2)C1 (stereo not drawn)	-5.64%	–
CC(=O)N1CC(C)c2scc(C)[n+]2-c2ccccc21 (stereo not drawn)	-10.7%	–
O=C(NCCCc1ccccc1)C1CCC(CNc2c(N3CCCCC3)c(=O)c2=O)CC1 (stereo not drawn)	4.19%	–
CCc1ccc(OCC(O)CN2CCN(CCO)CC2)cc1 (stereo not drawn)	4.93%	–

Structure (SMILES)	activity change, negative = growth inhibition	Potency
CCCc1nc2c(c(=O)c3ccccc3n2C)c(=O)n1C1CCCCCC1	–	18.4 µM (active)
Cc1cccc(Cn2cnc3c(N)c(C)c(C)cc32)c1	-21.5%	–
COc1ccc(-c2csc(Nc3ccc(O)cc3)n2)cc1	–	10.3 µM (active)
COC(=O)c1sccc1NC(=O)c1cc(OC)c(OC)c(OC)c1	-25.4%	–
Clc1ccc(C[n+]2cc(-c3ccccc3)n3c2CCC3)cc1	–	2.91 µM (active)
Nc1cccc(OCCCCCOc2cccc(N)c2)c1	-17.9%	–
O=C(CN1CCC(O)(c2cccc(C(F)(F)F)c2)CC1)NCCc1ccccc1	-7.6%	–
CCOc1ccc2nc(NCCNC(=O)C(C)(C)C)c(C)cc2c1	-4.1%	–
COc1ccc(CCNC(=O)C(=O)NCC2OCCN2S(=O)(=O)c2ccc(OC)c(C)c2)cc1 (stereo not drawn)	–	18.4 µM (active)
CC(CN1CCOCC1)OC(=O)c1ccc(Cl)cc1Cl (stereo not drawn)	5.64%	–
NC(Cc1ccc(F)cc1)c1csc(Nc2nncc3ccccc23)n1 (stereo not drawn)	–	4.11 µM (active)
CC(=O)C[C@H](O)CC(=O)[C@@H]1OC(=O)[C@@H](C)C/C=C\Cc2ccccc21	–	inactive
CC(=O)Nc1ccc(NC(=O)CSc2nnnn2-c2ccccc2F)cc1	-24.4%	–
Cc1cc(C)cc(C(=O)OCC(=O)NCCNC(=O)COC(=O)c2cc(C)cc(C)c2)c1	-13.7%	–
Cc1ccc(CN2CC(C(=O)NNC(=O)Cn3ccc(C(F)(F)F)n3)CC2=O)cc1 (stereo not drawn)	3.76%	–
O=C(NN1CCOCC1)c1cccc(F)c1	5.06%	–
CC1CCc2sc(C(=O)N/N=C/C3CCCCC3)cc2C1 (stereo not drawn)	8.96%	–
COCCN(C(=O)CC1CCCCC1)c1c(N)n(CC(C)C)c(=O)[nH]c1=O	-7.04%	–
Oc1c(Cl)cc(Cl)c(Cl)c1Cc1c(O)c(Cl)cc(Cl)c1Cl	–	4.73 µM (active) and 23.1 µM (active) and 3.26 µM (active)
NC(=O)NC(=O)C(OC(=O)CCNS(=O)(=O)c1ccccc1)c1ccccc1 (stereo not drawn)	1.03%	–
O=C(Nc1ccc2c(c1)OCCO2)C1c2ccccc2OCC(=O)N1Cc1ccccn1 (stereo not drawn)	2.14%	–

Source: PubChem BioAssay AID686979 (National Center for Advancing Translational Sciences (NCATS), 2013)
